Screens deposited in PubChem BioAssay by Broad Institute.
Not all results are given here.
aSyn UTR act = Activators via SNCA 5'UTR binding, MLPCN | alpha-synuclein 5'UTR reporter, activators screen | activity score, % (tested at 7.5 µM), hits read low | 7.1% of 300,000 active | AID 1814; in the data active means activity score below about -60%
The depositor's hits bear a star.

SMILES	aSyn UTR act
O=C(Nc1ccc(F)cc1)Nc1ccc(Cl)cn1	-121*
Brc1ccc2ncnc(NCc3ccco3)c2c1	-64*
COc1cccc(C2=NOC(C(=O)N3CCOCC3)C2)c1 (configuration not stated)	-101*
Nc1ccccc1Nc1cc(-c2ccccc2)[nH]n1	-171*
CCc1c(C)nc(Nc2nc(C)c3cc(OC)ccc3n2)[nH]c1=O	-102*
CC(=Nc1cc(C(=O)c2ccccc2)ccc1N)C1=C(O)CC(C)(C)CC1=O	-76*
C/C(=N\NC(=O)c1c([N+](=O)[O-])c(C)nn1C)c1ccc(NC(=O)C2CCCC2)cc1	81
NNc1nc(-c2ccccc2)nc2sc3c(c12)CCCC3	-65*
O=C(NCc1ccccn1)Nc1ccc2c(c1)OCO2	-92*
CCc1nc2oc3ccccc3c(=O)c2c(=O)n1-c1ccc(C)cc1	-139*
CCCCCC(=O)Nc1ccc2oc(-c3cccnc3)nc2c1	-75*
CCOC(=O)c1ccc2c(c1)nc(-c1ccccn1)n2CC	-134*
CC(O)CNCCCCOc1ccc(OCc2ccccc2)cc1 (configuration not stated)	-93*
Cc1ccc(Sc2cnc3ccccc3n2)cc1	-176*
Cc1ccc(C)c(NC(=O)c2ccccc2O)c1	-96*
c1ccc(-c2noc(-c3cccc4ccccc34)n2)cc1	-179*
C/C(=N\Nc1ccc(Cl)cc1)c1ccccn1	-138*
COc1ccc(/C=N/NC(=O)c2ccncc2)cc1COc1ccc(NC(C)=O)cc1	80
Fc1ccccc1CSc1nnnn1-c1ccc2c(c1)OCO2	-65*
O=C(Nc1nc2ccccc2[nH]1)c1ccccc1O	-74*
COC(=O)/C(C#N)=C/c1c[nH]c2ccccc12	-96*
CC(C)Oc1ccccc1/C=N/Nc1ccccc1[N+](=O)[O-]	-209*
O=C(CSCc1ccccc1)Nc1cccc(F)c1	-127*
Cc1[nH]c2ccccc2c1C(=O)CSc1ccccn1	-68*
Cc1ccc2nc(N3C(=O)CNC3=S)sc2c1	-68*
SMILES	aSyn UTR act
COCCn1c(C)cc(C(=O)COC(=O)c2cc3c(s2)CCC3)c1C	-78*
O=C(Nc1ccc2c(c1)OCO2)c1cccc(F)c1	-183*
Cc1ccc(-c2ccc(S(=O)(=O)N3CC(C)OC(C)C3)cc2)cc1 (configuration not stated)	-78*
Cc1ccc(Nc2n[nH]c(C)c2[N+](=O)[O-])c(C)c1	-66*
COC(CN(C(=O)CCl)C(C(=O)NC1CCCCC1)c1ccccc1C)OC (configuration not stated)	-71*
O=C(NCCc1ccccc1)c1cccc([N+](=O)[O-])c1	-77*
COc1ccc(/C=C2\SC(=O)N(CCCC(=O)Nc3ccc(C(=O)O)cc3)C2=O)cc1OC	73
O=C(Nc1sc(-c2ccccc2)cc1C(=O)O)c1ccccc1	-100*
Nc1ccc(-c2ncc(-c3ccccc3)o2)cc1	86
CCOc1cc(/C=C2/SC(=S)N(C)C2=O)ccc1Oc1ccc([N+](=O)[O-])cc1[N+](=O)[O-]	-62*
Fc1cccc2sc(Nc3nc4cc5c(cc4s3)OCCO5)nc12	-78*
CCC(=O)c1ccc(N2CCCCC2)c(F)c1	-68*
CSc1cccc(NC(=S)N2CCC(c3ccccc3)C2)c1 (configuration not stated)	-76*
COc1ccc2c(COC(=O)c3n[nH]c4ccccc34)cc(=O)oc2c1	-180*
CC(Oc1ccccc1)C(=O)NC1=NCCS1 (configuration not stated)	-108*
Cc1ccc(NC(=O)c2ccc3ncsc3c2)cc1S(=O)(=O)N(C)C	-148*
COCc1cc(C)nc2sc(C(=O)Nc3nccs3)c(N)c12	-121*
COc1ccccc1Nc1nnc(SCC(=O)N2CCCC2)s1	-77*
O=C1/C(=C/c2ccc(F)cc2)CCC1C1CCCC1 (configuration not stated)	-133*
COc1ccc(C(=O)Nc2cccc(OC(=O)c3ccco3)c2)cc1	-113*
O=[N+]([O-])c1ccc(NC(=S)N/C(=N/CS(=O)(=O)c2ccccc2)c2ccccc2)cc1	-92*
COc1ccc(C(=O)O/N=C(\N)c2ccccn2)cc1	61
O=C(Nc1cccc(F)c1)NC1CCCCC1	-156*
Nc1nonc1-n1nnc(C(=O)N/N=C/c2ccc(OCc3ccccc3)cc2)c1COc1ccc(F)cc1	-96*
c1ccc(C2CCC3(CC2)Oc2ccccc2C2CC(c4cccnc4)=NN23)cc1 (configuration not stated)	-86*
SMILES	aSyn UTR act
CN[C@H]1CCc2cc(OC)c(OC)c(OC)c2-c2ccc(OC)c(=O)cc21	90
COc1ccc(-c2noc(-c3ccc(Br)o3)n2)cc1	-212*
CC(=O)c1ccc(NC(=O)COC(=O)c2ccccc2N=Nc2ccc(N(C)C)cc2)cc1	-101*
COc1ccccc1/C=N\Nc1ccccc1[N+](=O)[O-]	-91*
COc1cc2ccccc2cc1C(=O)Nc1ccc(CN2CCOCC2)cc1	-112*
COc1cc(CNc2ncn[nH]2)ccc1OCc1cccc(C)c1	-95*
Cc1ccc(N(C)S(=O)(=O)c2ccc(-c3cnc(C4CC4)o3)cc2)cc1	84
COC(=O)c1cccc(NC(=O)/C=C/c2ccc3c(c2)OCO3)c1	102
Cc1nc(/N=C(\N)NC(=O)c2ccccc2)nc2ccccc12	-292*
COc1ccccc1OCC(=O)Nc1ccc2c(c1)OCCO2	-89*
CCC1=[N+](CC(=O)c2ccc(C)cc2)CCn2cccc21	-123*
O=C(Nc1cc2nn(-c3ccccc3)nc2cc1Cl)c1ccco1	-129*
Cc1ccc(N2C(=O)c3ccccc3NC2(C(=O)O)c2ccccc2)cc1Cl (configuration not stated)	-68*
CN(Cc1nc(-c2ccccc2)no1)C1CCOCC1	-98*
Cc1ccc(C(=O)N(CCN2CCCCC2)CC2CCCN(C3CCCC3)C2)s1 (configuration not stated)	-77*
CCN1C(=O)/C(=C/c2nc3ccccc3c(=O)n2-c2ccccc2)c2ccccc21	-104*
O=c1c2ccccc2oc2cc(-c3ccc4[nH]ccc4c3)ccc12	-97*
Clc1cccc2sc(N3CCCCC3)nc12	-109*
COc1cc(NC(=O)c2ccc3c(c2)OCO3)c2ncccc2c1	-66*
Cc1ccc(/C=c2/sc3n(c2=O)CCCN=3)o1	-143*
Cc1ccc2nc(NC(=O)C3CC3C)sc2c1 (configuration not stated)	-105*
CCCSc1nsc(NC(=O)CC)n1	-135*
COc1cc(/C=C/C(=O)c2ccc3c(c2)OCCO3)cc(Br)c1OCC(=O)N(C)C	-819*
O=C(Nc1nc2ccccc2s1)c1cc2c(s1)-c1ccccc1OC2	-177*
Cc1ccn2cc(-c3ccc(Br)cc3)nc2c1	63
SMILES	aSyn UTR act
Cc1cccnc1NC(=O)c1cc2ccccc2oc1=O	-200*
O=c1[nH]c(=O)n([C@H]2C[C@H](O)[C@@H](CO)O2)cc1F	80
OCCCCNc1cccc2ccccc12	-64*
Cc1ccc(C(=O)Nc2ccc3c(c2)OCO3)cc1S(=O)(=O)N1CCCC1	-114*
Cc1ccccc1OCc1nc(-c2cccnc2)no1	-71*
CCc1c(C)c(C#N)c2nc3ccccc3n2c1Cl	105
COc1cc2c(cc1OC)C(c1cccs1)N(C(=S)NC(C)C)CC2 (configuration not stated)	-74*
C/C(=C\c1ccccc1)C(=O)Nc1nc2ccc([N+](=O)[O-])cc2s1	-79*
